Several values for one entry are separate records, joined by “and”; a condition that tells them apart may be missing. Equal values may be shown once. A structure can be active in one record and inactive in another. Activity calls are given as the source filed them.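 The calls were made as follows, unless noted: active = thallium flux through the channel raised or lowered by more than 3 SD from vehicle-only wells, actives on both sides; inactive = the rest.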
Assays:
[1] = tested on: Hepatitis C virus NS3 helicase; assay: HCV NS3 helicase inhibitors, primary screen, biochemical, fluorescence polarization, NIH Clinical Collection (AID 743270; call rule not given here); conditions: NS3 helicase binding to Cy5-dT15 DNA, stronger effect = higher value, concentration not given here
[2] = molecular target: Single-stranded DNA-binding protein (Escherichia coli (strain K12)) (UniProt P0AGE0); assay: E. coli SSB displacement from DNA, counter-screen for HCV NS3 helicase inhibitor project, biochemical, fluorescence polarization, NIH Clinical Collection (AID 743271; in the data active = inhibition above about 28%); conditions: stronger effect = higher value, concentration not given here
[3] = fluorescence interference in NS3h assay format, artefact control for HCV NS3 helicase inhibitor project, biochemical, NIH Clinical Collection (AID 743272; call rule not given here;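 also: HCV NS3 helicase with a Cy5 labelled single stranded DNA probe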); conditions: fluorescence interference counterscreen, stronger effect = lower value
[4] = stimulators of nuclear beta-catenin in C2C12, primary screen, imaging, WNT3A-conditioned medium, mouse C2C12, NPC library (AID 1117326; in the data active = nuclear beta-catenin stimulation mostly above about 4.2%, no sharp cut-off; inactive = mostly below about 10%); conditions: stronger effect = higher value
[5] = stimulators of insulin release from INS-1E, primary screen, cell-based, 5 mM glucose, NPC library (AID 1117329;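 active = compound raises insulin release from rat beta cells at 5 mM glucose, no numeric limit stated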); conditions: rat INS-1E insulin secretion, at 10 µM, stronger effect = higher value
[6] = growth inhibition of GSK3B-pretreated HCT116 cells – cell-based, CellTiter-Glo, 0.2 to 20 µM (AID 1117336;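 active = compounds lowering colon cancer cell viability after pretreatment blocking the GSK3B kinase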); conditions: HCT116 viability after GSK3B inhibitor, at 20 µM, stronger effect = higher value
[7] = inhibition of endothelial tube formation, primary screen, imaging, VEGF stimulated, CD31 staining, tube area, NPC library (AID 1117340;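 active = compound that reduces growth-factor-driven endothelial tube area in a mixed cell culture, no cutoff stated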); conditions: VEGF-stimulated ADSC/ECFC co-culture, at 10 µM, stronger effect = higher value
[8] = glucagon-like peptide 1 release enhancers, primary assay, NCI-H716 cell line, NPC library (AID 1117341;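 active = compound raises GLP1 secretion from the human gut endocrine cells, with no numeric limit stated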); conditions: NCI-H716 cells, at 10 µM, stronger effect = higher value
[9] = HCT116 colon cancer cell growth inhibition, primary screen, CellTiter-Glo luminescence, NPC library (AID 1117342;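 active = compounds that lower survival of HCT116 colon cancer cells in the luminescence readout, no numeric limit stated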); conditions: at 20 µM (top of the series)
[10] = CellTiter-Glo luminescent readout of SW480 viability loss, NPC library primary (AID 1117343;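 active = compounds that lower viability of the colon cancer cells in the luminescence readout, with no numeric limit stated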); conditions: CellTiter-Glo luminescence; at 20 µM (top of the series)
[11] = decreased DLD-1 cellular survival, CellTiter-Glo luminescent readout, NPC compound collection, primary HTS (AID 1117346;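 active = compounds that lower survival of DLD-1 colon cancer cells in the luminescence readout, no cutoff given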); conditions: DLD-1 viability, CellTiter-Glo luminescence; at 20 µM (top of the series)
[12] = molecular target: 6-phosphogluconate dehydrogenase, decarboxylating (Homo sapiens) (UniProt P52209); assay: 6PGD enzyme inhibitors, primary screen, biochemical, human, recombinant enzyme, NADPH absorbance (AID 1159550;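 active = at least 20% inhibition of 6-phosphogluconate dehydrogenase activity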); conditions: recombinant 6PGD, NADPH absorbance 341 nm; at 10 µM; stronger effect = higher value
6-phosphogluconate dehydrogenase, decarboxylating (Homo sapiens), sequence (P52209 whole entry, looked up): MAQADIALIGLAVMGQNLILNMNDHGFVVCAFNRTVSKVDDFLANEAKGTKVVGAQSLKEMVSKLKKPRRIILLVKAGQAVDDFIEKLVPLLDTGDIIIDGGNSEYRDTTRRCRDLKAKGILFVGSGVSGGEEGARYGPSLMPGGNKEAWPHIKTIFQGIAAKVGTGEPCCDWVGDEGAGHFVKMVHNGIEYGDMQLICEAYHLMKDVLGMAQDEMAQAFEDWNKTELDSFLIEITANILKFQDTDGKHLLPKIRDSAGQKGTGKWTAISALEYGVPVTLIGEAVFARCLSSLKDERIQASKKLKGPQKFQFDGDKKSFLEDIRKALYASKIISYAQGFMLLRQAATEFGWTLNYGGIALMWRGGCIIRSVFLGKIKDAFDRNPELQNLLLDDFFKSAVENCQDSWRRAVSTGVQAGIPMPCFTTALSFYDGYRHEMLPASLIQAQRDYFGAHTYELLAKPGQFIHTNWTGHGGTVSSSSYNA

[13] = differential killing of epithelial or mesenchymal cells, primary screen, imaging, PC-3E GFP, TEM4-18 mCherry, co-culture (AID 1345086;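 active = compounds killing one labelled cell type while sparing the other, by normalised counts and ratio limits, not self-fluorescent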;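 as to all read-outs here: cells exposed to compound for 72 h before imaging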;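 as to red/green cell ratio (normalised): normalised mesenchymal count divided by normalised epithelial count so high means epithelial killing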); conditions: imaging cell counts, at 1 µM; for red/green cell ratio (normalised): actives lie on both sides, counts scaled to control wells, 1 = unselective
[14] = survival rescue of mitochondrial mutant cells in low glucose, primary screen, MELAS cybrids, Rieske KO mouse fibroblasts, CellTiter-Glo (AID 1508586;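 active = mean z-score across replicates of 1.96 or higher in either the MELAS or the Rieske mutant cell line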;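 also: z relative to plate mean and SD of compound and empty wells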)
[15] = molecular target: NAD(+) hydrolase SARM1 (Homo sapiens) (UniProt Q6SZW1); assay: SARM1 TIR NADase inhibitors, cell lysate, NAD-Glo luminescence (AID 1508614;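 active = compound whose remaining NAD level is above about 45 nM, limit read from the data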;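 also: higher remaining NAD means stronger inhibition of SARM1 NADase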); conditions: SAM-TIR HEK293T lysate NADase, at 1 µM, stronger effect = higher value
NAD(+) hydrolase SARM1 (Homo sapiens), sequence (Q6SZW1 whole entry, looked up, the tested form may be a part): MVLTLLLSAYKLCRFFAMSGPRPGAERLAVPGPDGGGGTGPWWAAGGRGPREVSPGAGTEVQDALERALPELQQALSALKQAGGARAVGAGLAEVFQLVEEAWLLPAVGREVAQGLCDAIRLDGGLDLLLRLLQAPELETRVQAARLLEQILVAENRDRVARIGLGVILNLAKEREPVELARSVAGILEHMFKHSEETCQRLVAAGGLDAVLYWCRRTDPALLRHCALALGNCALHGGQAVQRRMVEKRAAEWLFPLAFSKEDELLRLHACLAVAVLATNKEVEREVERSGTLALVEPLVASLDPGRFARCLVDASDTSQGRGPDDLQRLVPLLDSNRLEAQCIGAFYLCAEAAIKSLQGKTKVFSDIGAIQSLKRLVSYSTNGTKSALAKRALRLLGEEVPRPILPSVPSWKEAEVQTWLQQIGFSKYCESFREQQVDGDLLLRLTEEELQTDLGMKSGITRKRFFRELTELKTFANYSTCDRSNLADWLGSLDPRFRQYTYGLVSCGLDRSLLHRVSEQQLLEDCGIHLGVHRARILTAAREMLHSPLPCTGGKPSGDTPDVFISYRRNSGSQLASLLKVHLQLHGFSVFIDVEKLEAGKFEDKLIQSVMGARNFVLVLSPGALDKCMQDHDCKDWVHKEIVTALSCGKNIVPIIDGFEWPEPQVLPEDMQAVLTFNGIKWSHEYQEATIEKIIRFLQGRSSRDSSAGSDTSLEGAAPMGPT

[16] = molecular target: Mitogen-activated protein kinase 7 (Homo sapiens) (UniProt Q13164); assay: ERK5 transactivation activators in reporter cells, primary screen, cell-based, HTS (AID 1508626;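 active = luciferase signal above three times the same-plate solvent-only control wells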;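 also: luciferase driven by Gal4-ERK5 fusion binding five Gal4 sites before minimal TATA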); conditions: HeLa Gal4-ERK5 transactivation, 18 h, at 5 µM, stronger effect = higher value
Mitogen-activated protein kinase 7 (Homo sapiens), sequence (Q13164 whole entry, looked up, the tested form may be a part): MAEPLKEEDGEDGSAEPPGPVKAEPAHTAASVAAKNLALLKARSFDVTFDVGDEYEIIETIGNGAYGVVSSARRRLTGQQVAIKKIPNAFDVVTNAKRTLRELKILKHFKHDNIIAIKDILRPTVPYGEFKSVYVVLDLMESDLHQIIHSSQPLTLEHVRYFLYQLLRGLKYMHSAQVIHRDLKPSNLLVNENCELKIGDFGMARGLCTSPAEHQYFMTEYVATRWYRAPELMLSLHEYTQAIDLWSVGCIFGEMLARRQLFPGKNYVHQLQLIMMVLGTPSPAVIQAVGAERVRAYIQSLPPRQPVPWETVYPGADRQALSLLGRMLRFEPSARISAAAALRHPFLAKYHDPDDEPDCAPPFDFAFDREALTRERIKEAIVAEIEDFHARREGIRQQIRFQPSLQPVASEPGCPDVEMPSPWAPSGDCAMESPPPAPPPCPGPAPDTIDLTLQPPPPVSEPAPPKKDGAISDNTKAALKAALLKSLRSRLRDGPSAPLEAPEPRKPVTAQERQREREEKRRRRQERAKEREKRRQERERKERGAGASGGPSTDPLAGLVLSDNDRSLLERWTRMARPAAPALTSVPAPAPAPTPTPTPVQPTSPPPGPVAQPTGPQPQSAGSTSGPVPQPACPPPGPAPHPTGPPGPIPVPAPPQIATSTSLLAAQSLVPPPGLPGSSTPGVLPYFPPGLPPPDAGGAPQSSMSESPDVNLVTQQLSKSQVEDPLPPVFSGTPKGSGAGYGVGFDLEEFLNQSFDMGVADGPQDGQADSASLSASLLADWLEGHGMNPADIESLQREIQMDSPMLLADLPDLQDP

F380Y = assay: modulators of BK channel variants, profiling panel, selectivity assay, cell-based, U2OS BacMam, thallium flux, beta subunits (AID 1259406); conditions: at 30 µM;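 also: initial slope of Thallos dye fluorescence rise after thallium is added; log ratio against the mean of 0.3% DMSO vehicle wells on the same plate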
F380Y/beta2Delta = assay: as above; conditions: at 30 µM
[17] = molecular target: Calcium-activated potassium channel subunit alpha-1 (Homo sapiens) + Leucine-rich repeat-containing protein 26 (Homo sapiens) (UniProt Q12791+Q2I0M4); assay: as above; conditions: F380Y/Slo1WT/gamma1, at 30 µM
Calcium-activated potassium channel subunit alpha-1 (Homo sapiens) + Leucine-rich repeat-containing protein 26 (Homo sapiens), sequence (Q2I0M4 whole entry, looked up, one chain of several): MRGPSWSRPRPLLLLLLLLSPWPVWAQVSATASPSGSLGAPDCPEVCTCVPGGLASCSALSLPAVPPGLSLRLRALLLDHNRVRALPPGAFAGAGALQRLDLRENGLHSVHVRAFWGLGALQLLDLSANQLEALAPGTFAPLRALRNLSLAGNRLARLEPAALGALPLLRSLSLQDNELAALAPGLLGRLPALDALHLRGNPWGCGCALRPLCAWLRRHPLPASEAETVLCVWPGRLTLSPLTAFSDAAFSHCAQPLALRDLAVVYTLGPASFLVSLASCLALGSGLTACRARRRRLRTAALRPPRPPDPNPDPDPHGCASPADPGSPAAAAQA

[18] = sensitizers of A549 cells to miR-34 induction, primary screen, imaging, A549 dox-inducible miR-34, nuclei and caspase counts (AID 1347080;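 active = compounds whose cell count with miR-34 switched on is under 0.7 times the count with it off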); conditions: A549 miR-34 inducible, Hoechst nuclei count, 48 h
[19] = measured here: epithelial PC-3E GFP cell survival
[20] = measured here: mesenchymal TEM4-18 mCherry cell survival
[21] = MELAS cybrid survival, CellTiter-Glo 48 h, stronger effect = higher value
[22] = Rieske KO mouse fibroblast survival, CellTiter-Glo 72 h
[23] = stronger effect = lower value, cell number ratio, induced over uninduced
[24] = measured here: relative caspase fold change +Dox/-Dox
[25] = measured here: total cells with miR-34 induction, stronger effect = lower value
[26] = measured here: total cells without miR-34 induction

COc1cc(NC(C)CCCN)c2ncccc2c1 (stereo not drawn)
active: viability decrease [6] 102% | inhibition of viability [9] 97.2% | viability decrease (inhibition) [10] 71.5% | log fold change Tl+ flux (F380Y/beta2Delta) -0.141
1.34: normalised cell number [13, 20]
inactive: inhibition [1] -5% | inhibition [2] 0.29% | fluorescence ratio [3] 0.86 | nuclear beta-catenin stimulation ([4]; at 10 µM) 1.4% | insulin secretion stimulation [5] 0.4% | tube area decrease [7] 11.2% | GLP1 secretion stimulation [8] 2.7% | viability decrease (inhibition) [11] 47.3% | inhibition [12] -0.957% | red/green cell ratio (normalised) [13] 1.43 | z-score [14, 21] -0.353 and -0.329 and 0.456 | remaining NAD [15] 10 nM | luciferase signal [16] 32 AU | log fold change Tl+ flux (F380Y) -0.0858 | log fold change Tl+ flux [17] -0.0425
-0.221 and -0.189 and 1.47: z-score [14, 22]
1.8%: nuclear beta-catenin stimulation ([4]; stimulation, at 2 µM)
0.94: normalised cell number [13, 19]

CCCSc1ccc2nc(NC(=O)OC)[nH]c2c1
2.78 (active) and -2.05 (inactive): z-score [14, 21]
active: nuclear beta-catenin stimulation ([4]; at 10 µM) 49% | viability decrease [6] 87.3% | tube area decrease [7] 102% | inhibition of viability [9] 76% | viability decrease (inhibition) [10] 86.6% | viability decrease (inhibition) [11] 56.7% | luciferase signal [16] 368 AU
inactive: inhibition [1] -2.27% | inhibition [2] -1.24% | fluorescence ratio [3] 1.01 | insulin secretion stimulation [5] -1% | GLP1 secretion stimulation [8] 0.9% | inhibition [12] -6.38% | red/green cell ratio (normalised) [13] 0.93 | remaining NAD [15] 10 nM | log fold change Tl+ flux (F380Y) -0.0721 | log fold change Tl+ flux (F380Y/beta2Delta) 0.0117 | log fold change Tl+ flux [17] -0.0345
0.26: normalised cell number [13, 19]
0.0317 and -0.672 and 1.64: z-score [14, 22]
24.2%: nuclear beta-catenin stimulation ([4]; stimulation, at 2 µM)
0.24: normalised cell number [13, 20]

Cc1cccc(Nc2ccccc2C(=O)O)c1C
0.4%: nuclear beta-catenin stimulation ([4]; stimulation, at 2 µM)
1.08: normalised cell number [13, 20]
1.18: normalised cell number [13, 19]
active: log fold change Tl+ flux (F380Y/beta2Delta) 0.111 | log fold change Tl+ flux [17] 0.101
inactive: inhibition [1] -5% | inhibition [2] 1.05% | fluorescence ratio [3] 0.91 | nuclear beta-catenin stimulation ([4]; at 10 µM) 0.8% | insulin secretion stimulation [5] -1.6% | viability decrease [6] -0.3% | tube area decrease [7] 18% | GLP1 secretion stimulation [8] -0.1% | inhibition of viability [9] -21% | viability decrease (inhibition) [10] 29.6% | viability decrease (inhibition) [11] 2.25% | inhibition [12] 17.3% | red/green cell ratio (normalised) [13] 0.92 | z-score [14, 21] -0.21 and 0.386 and -0.378 | remaining NAD [15] 10 nM | luciferase signal [16] 232 AU | log fold change Tl+ flux (F380Y) 0.0635
-0.308 and -0.333 and -1.12: z-score [14, 22]

CCCN(CCC)S(=O)(=O)c1ccc(C(=O)O)cc1
-0.2%: nuclear beta-catenin stimulation ([4]; stimulation, at 2 µM)
1.12: normalised cell number [13, 20]
-0.203 and 0.258: z-score [14, 22]
inactive: inhibition [1] -3.18% | inhibition [2] -0.48% | fluorescence ratio [3] 0.94 | nuclear beta-catenin stimulation ([4]; at 10 µM) -1.3% | insulin secretion stimulation [5] 0.5% | viability decrease [6] -23.6% | tube area decrease [7] -14.2% | GLP1 secretion stimulation [8] -0.7% | inhibition of viability [9] 12.4% | viability decrease (inhibition) [10] 14.9% | viability decrease (inhibition) [11] -10.5% | inhibition [12] 0.15% | red/green cell ratio (normalised) [13] 1.43 | z-score [14, 21] -0.112 and 0.174 | remaining NAD [15] 10 nM | luciferase signal [16] 80 AU | log fold change Tl+ flux (F380Y) -0.012 | log fold change Tl+ flux (F380Y/beta2Delta) -0.000486 | log fold change Tl+ flux [17] 0.021
0.78: normalised cell number [13, 19]

O=C1[C@H](CC[C@H](O)c2ccc(F)cc2)[C@@H](c2ccc(O)cc2)N1c1ccc(F)cc1
-0.4%: nuclear beta-catenin stimulation ([4]; stimulation, at 2 µM)
0.307: z-score [14, 22]
inactive: inhibition [1] 2.77% | inhibition [2] 3.75% | fluorescence ratio [3] 0.95 | nuclear beta-catenin stimulation ([4]; at 10 µM) 4.5% | insulin secretion stimulation [5] 6% | viability decrease [6] 20.8% | tube area decrease [7] 19.9% | GLP1 secretion stimulation [8] 7.4% | inhibition of viability [9] 32.6% | viability decrease (inhibition) [10] 10.1% | viability decrease (inhibition) [11] 18% | inhibition [12] -1.06% | z-score [14, 21] -0.744 | remaining NAD [15] 10 nM | luciferase signal [16] 44 AU | log fold change Tl+ flux (F380Y) 0.0275 | log fold change Tl+ flux (F380Y/beta2Delta) 0.0773 | log fold change Tl+ flux [17] 0.0312

CC(C)C1CCC(C(=O)N[C@H](Cc2ccccc2)C(=O)O)CC1 (stereo partly drawn)
active: fluorescence ratio [3] 0.74 | insulin secretion stimulation [5] 49.4%
inactive: inhibition [1] -0.4% | inhibition [2] 2.98% | nuclear beta-catenin stimulation ([4]; at 10 µM) -0.5% | viability decrease [6] -22.6% | tube area decrease [7] -2.3% | GLP1 secretion stimulation [8] 2.1% | inhibition of viability [9] -6.47% | viability decrease (inhibition) [10] 1% | viability decrease (inhibition) [11] -23.8% | inhibition [12] 0.904% | fold change [18, 23] 0.871 | z-score [14, 21] -0.215 and -1.18 | remaining NAD [15] 10 nM | luciferase signal [16] 80 AU | log fold change Tl+ flux (F380Y) -0.00809 | log fold change Tl+ flux (F380Y/beta2Delta) 0.0541 | log fold change Tl+ flux [17] 0.0401
10100: cell count [18, 26]
1.37: fold change [18, 24]
-0.618 and -0.816: z-score [14, 22]
8810: cell count [18, 25]
0.2%: nuclear beta-catenin stimulation ([4]; stimulation, at 2 µM)

CCCCCCCCCCC[C@@H](C[C@@H]1OC(=O)[C@H]1CCCCCC)OC(=O)[C@H](CC(C)C)NC=O
4.5%: nuclear beta-catenin stimulation ([4]; stimulation, at 2 µM)
7850: cell count [18, 25]
2.26: fold change [18, 24]
inactive: inhibition [1] -7.52% | inhibition [2] -0.1% | fluorescence ratio [3] 0.95 | nuclear beta-catenin stimulation ([4]; at 10 µM) 2.8% | insulin secretion stimulation [5] -1.7% | viability decrease [6] 42.4% | GLP1 secretion stimulation [8] 0.9% | inhibition of viability [9] 32.5% | inhibition [12] -8.26% | fold change [18, 23] 0.867 | remaining NAD [15] 10 nM | luciferase signal [16] 48 AU | log fold change Tl+ flux (F380Y) 0.0597 | log fold change Tl+ flux (F380Y/beta2Delta) 0.0435 | log fold change Tl+ flux [17] 0.0135
9060: cell count [18, 26]
active: tube area decrease [7] 102% | viability decrease (inhibition) [10] 107% | viability decrease (inhibition) [11] 79.1%

Source: PubChem BioAssay
